This passage reports composite z-score and z-score results from PubChem BioAssay.

Activity calls are given as the source filed them.

The subject of experiment [1] is Plasmodium falciparum Sir2 (PF13_0152, Sir2A). Kind of experiment: Plasmodium falciparum Sir2A binding compounds – biochemical, small-molecule microarray, 635 nm fluorescence, primary screen (AID 1098).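 Note: score merges spot fluorescence intensity with its signal-to-noise ratio.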 As to conditions: fluorescence 635 nm, higher = more signal.
The nature of experiment [2]: probe aDKK1 binding to arrayed compounds – biochemical, biotinylated probe, 635/667 nm fluorescence, primary screen (AID 1099).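 Note: score merges 667nm spot fluorescence with signal to noise across triplicate slides.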 As to conditions: small-molecule microarray, higher = more signal.
Experiment [3] is described as follows: probe aCHRDL2 binding to arrayed compounds – biochemical, biotinylated probe, 635/667 nm fluorescence, primary screen (AID 1100). The conditions noted are these: small-molecule microarray, higher = more signal.
Experiment [4] can be described thus: change in splice reporter luminescence, either direction, cell-based, HEK293, spliceosome inhibition project, primary screen (AID 1101).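 Note: HEK293 cells carrying a splicing-competent luciferase reporter gene; test concentration not given here.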 The conditions noted are these: HEK293 splicing luciferase reporter, 24 h, higher = more signal, called active from +8 up or from −8 down. In general terms: Reporter assays use an easily measured gene product as a stand-in for the process of interest.

The target of experiment [5] is Fibroblast growth factor 10 (Homo sapiens) (UniProt O15520). Kind of experiment: compounds binding fibroblast growth factor 10 – biochemical, small-molecule microarray, 635 nm fluorescence, primary screen (AID 1102). As to conditions: FGF10 binding, fluorescence 635 nm, higher = more signal.
In experiment [6] the test system is glycogen synthase kinase-3 (GSK3A per assay name; protocol says GSK3B). The experiment can be described thus: compounds binding glycogen synthase kinase-3 – biochemical, small-molecule microarray, 635 nm fluorescence, GSK3A, primary screen (AID 1103). Note: the record names both GSK3A and GSK3B. The conditions noted are these: fluorescence 635 nm, higher = more signal.
Experiment [7] deals with Epidermal growth factor receptor (Homo sapiens) (UniProt P00533). Kind of experiment: compounds binding epidermal growth factor receptor – biochemical, small-molecule microarray, 635 nm fluorescence, primary screen (AID 1104).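 Note: score merges 667 nm emission intensity with spot signal to noise over triplicate slides.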 As to conditions: EGFR binding, higher = more signal.
Experiment [8] has as its target Follistatin-related protein 3 (Homo sapiens) (UniProt O95633). Kind of experiment: compounds binding follistatin-related protein 3 – biochemical, small-molecule microarray, 635 nm fluorescence, primary screen (AID 1105).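 Note: score merges emission near 667 nm and signal to noise per printed spot across three slides.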 As to conditions: FSTL3 binding, higher = more signal.
Experiment [9] addresses Dickkopf-related protein 1 (Homo sapiens) (UniProt O94907). The experiment can be described thus: small molecules binding DKK1 protein – biochemical, small-molecule microarray, 635 nm fluorescence scan, primary screen (AID 1106).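 Note: score merges emission near 667 nm with signal to noise over three replicate slides.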 The conditions noted are these: higher = more signal.
Experiment [10] relates to Inhibin beta A chain (activin A). Kind of experiment: small molecules binding activin A – biochemical, small-molecule microarray, 635 nm fluorescence scan, primary screen (AID 1107).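 Note: mouse activin A protein probed at 4.33 µg/mL on printed slides; score merges bound-protein fluorescence near 667 nm with spot signal-to-noise.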 As to conditions: INHBA, higher = more signal.
The test system of experiment [11] is Human papillomavirus type 1a protein E7 (residues 44-93). Kind of experiment: small molecules binding HPV E7 44-93 – biochemical, small-molecule microarray, residues 44-93, 635 nm fluorescence, primary screen (AID 1108).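 Note: E7 fragment applied at 1 µg/mL in TBST for 1 h at 4 C; score combines spot fluorescence with its signal to noise ratio.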 As to conditions: fluorescence 635 nm, higher = more signal.
The nature of experiment [12]: hepatitis C replication reporter changes, two-sided – Huh7 cells, luciferase reporter, HCV replication inhibitor project, primary screen (AID 1109).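 Note: huh7 hepatoma cells harbouring a luciferase neomycin HCV replicon reporter; luciferase luminescence as measure of HCV replicon replication; test concentration not given here.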 As to conditions: Huh7 HCV replicon luciferase reporter, 48 h; higher = more signal.
Experiment [13] has as its target Left-right determination factor 2 (Homo sapiens) (UniProt O00292). Kind of experiment: small molecules binding LEFTY2 protein – biochemical, small-molecule microarray, 635 nm fluorescence scan, primary screen (AID 1110). The conditions noted are these: higher = more signal.
Experiment [14] deals with Calmodulin-1 (Homo sapiens) (UniProt P0DP23). The experiment can be described thus: small molecules binding calmodulin-1 with EGTA – biochemical, small-molecule microarray, Cy5-labelled CALM1, profiling panel (AID 1111).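 Note: labelled calmodulin applied in Tris saline Tween buffer holding calcium plus EGTA and DTT.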 As to conditions: Cy5-CALM1 binding fluorescence, higher = more signal.
Experiment [15] shares this target. Kind of experiment: small molecules binding Ca-loaded calmodulin-1 – biochemical, small-molecule microarray, Cy5-labelled CALM1, plus calcium, artefact control for SMM control-protein annotation, profiling panel (AID 1112).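 Note: score merges spot fluorescence with signal to noise from triplicate slides.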 As to conditions: Cy5-CALM1 binding fluorescence, higher = more signal.
Experiment [16] in a line: probe aWnt5a binding to arrayed compounds – biochemical, biotinylated probe, 635/667 nm fluorescence, primary screen (AID 1113).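 Note: score merges 667 nm fluorescence intensity with signal-to-noise per printed feature.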 The conditions noted are these: small-molecule microarray, higher = more signal.
A short description of experiment [17]: probe aShh binding to arrayed compounds – biochemical, biotinylated probe, 635/667 nm fluorescence, primary screen (AID 1114).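 Note: probe is biotin-labelled aShh protein from a stem cell growth factor screen; measures binding of labelled protein to compounds printed on the slide; score merges feature fluorescence at 667 nm with signal-to-noise.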 As to conditions: small-molecule microarray, higher = more signal.
The nature of experiment [18]: probe aNog binding to arrayed compounds – biochemical, biotinylated probe, 635/667 nm fluorescence, primary screen (AID 1115).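 Note: probe is biotinylated aNog protein used at 0.15 µg/mL for 1 h at 4 C; z-score combines 667 nm fluorescence of each spot with its signal to noise.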 The conditions noted are these: small-molecule microarray, higher = more signal.
Experiment [19] addresses Torsin-1A-interacting protein 1 (Homo sapiens) (UniProt Q5JTV8). Kind of experiment: compound microarray binding of lysate hLAP1 – cell lysate, small-molecule microarray, COS7 lysate, 635/667 nm fluorescence, primary screen (AID 1116). As to conditions: 635 nm fluorescence, higher = more signal.
In experiment [20] the target is Alpha-bungarotoxin (Bungarus multicinctus) (UniProt P60615). Kind of experiment: compounds binding labelled alpha-BTX control protein – biochemical, small-molecule microarray, Alexa647 label, 635/667 nm fluorescence, artefact control for SMM control protein annotation, profiling panel (AID 1117). As to conditions: alpha-BTX-A647 binding fluorescence, higher = more signal.
Alpha-bungarotoxin (Bungarus multicinctus), sequence (P60615 whole entry, looked up): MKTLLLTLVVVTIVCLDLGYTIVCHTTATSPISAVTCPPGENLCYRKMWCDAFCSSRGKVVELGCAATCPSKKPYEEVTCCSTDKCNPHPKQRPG

Fibroblast growth factor 10 (Homo sapiens), sequence (O15520 whole entry, looked up): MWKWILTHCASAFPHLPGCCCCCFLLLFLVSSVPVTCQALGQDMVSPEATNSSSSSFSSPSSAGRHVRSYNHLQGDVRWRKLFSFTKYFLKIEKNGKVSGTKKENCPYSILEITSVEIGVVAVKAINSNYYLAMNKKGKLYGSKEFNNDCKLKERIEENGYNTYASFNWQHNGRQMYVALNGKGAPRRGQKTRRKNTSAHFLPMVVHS
Epidermal growth factor receptor (Homo sapiens), sequence (P00533 whole entry, looked up): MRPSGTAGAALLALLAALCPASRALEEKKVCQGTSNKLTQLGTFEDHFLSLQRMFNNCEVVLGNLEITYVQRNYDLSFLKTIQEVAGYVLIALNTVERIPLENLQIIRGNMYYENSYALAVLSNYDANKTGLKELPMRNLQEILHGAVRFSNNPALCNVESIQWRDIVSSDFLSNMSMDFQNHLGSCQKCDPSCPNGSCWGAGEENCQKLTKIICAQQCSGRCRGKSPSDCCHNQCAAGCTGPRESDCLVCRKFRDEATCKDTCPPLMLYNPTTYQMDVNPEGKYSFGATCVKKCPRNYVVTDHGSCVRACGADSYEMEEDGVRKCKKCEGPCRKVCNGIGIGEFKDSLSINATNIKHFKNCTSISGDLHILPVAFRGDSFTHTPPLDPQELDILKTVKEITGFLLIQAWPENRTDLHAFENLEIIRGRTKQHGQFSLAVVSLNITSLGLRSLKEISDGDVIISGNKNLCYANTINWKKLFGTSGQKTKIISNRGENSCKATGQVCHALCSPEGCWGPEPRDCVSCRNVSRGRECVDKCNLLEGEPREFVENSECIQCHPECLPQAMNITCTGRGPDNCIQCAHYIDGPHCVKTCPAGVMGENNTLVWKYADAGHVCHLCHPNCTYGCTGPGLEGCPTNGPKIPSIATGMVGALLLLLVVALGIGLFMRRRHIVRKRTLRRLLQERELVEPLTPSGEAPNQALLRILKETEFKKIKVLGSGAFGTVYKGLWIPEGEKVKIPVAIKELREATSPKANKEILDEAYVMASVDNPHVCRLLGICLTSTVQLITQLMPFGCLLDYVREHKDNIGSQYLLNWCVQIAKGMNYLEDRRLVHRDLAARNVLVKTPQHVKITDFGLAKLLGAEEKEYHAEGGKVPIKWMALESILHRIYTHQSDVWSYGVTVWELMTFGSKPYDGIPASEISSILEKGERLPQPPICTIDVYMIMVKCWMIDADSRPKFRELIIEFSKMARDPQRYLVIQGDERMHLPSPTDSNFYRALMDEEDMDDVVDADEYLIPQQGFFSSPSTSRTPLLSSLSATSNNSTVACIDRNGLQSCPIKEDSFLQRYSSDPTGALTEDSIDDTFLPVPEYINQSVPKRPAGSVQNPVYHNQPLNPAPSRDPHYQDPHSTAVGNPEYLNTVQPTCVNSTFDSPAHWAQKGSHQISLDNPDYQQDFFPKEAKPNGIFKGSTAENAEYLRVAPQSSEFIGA
Dickkopf-related protein 1 (Homo sapiens), sequence (O94907 whole entry, looked up): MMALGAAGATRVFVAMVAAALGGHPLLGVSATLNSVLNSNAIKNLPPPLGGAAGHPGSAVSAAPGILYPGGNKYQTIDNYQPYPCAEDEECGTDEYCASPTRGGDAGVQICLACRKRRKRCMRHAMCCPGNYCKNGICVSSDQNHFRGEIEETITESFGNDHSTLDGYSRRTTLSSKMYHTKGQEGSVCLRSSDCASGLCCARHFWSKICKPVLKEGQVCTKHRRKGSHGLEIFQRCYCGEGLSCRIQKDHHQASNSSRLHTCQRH
Follistatin-related protein 3 (Homo sapiens), sequence (O95633 whole entry, looked up): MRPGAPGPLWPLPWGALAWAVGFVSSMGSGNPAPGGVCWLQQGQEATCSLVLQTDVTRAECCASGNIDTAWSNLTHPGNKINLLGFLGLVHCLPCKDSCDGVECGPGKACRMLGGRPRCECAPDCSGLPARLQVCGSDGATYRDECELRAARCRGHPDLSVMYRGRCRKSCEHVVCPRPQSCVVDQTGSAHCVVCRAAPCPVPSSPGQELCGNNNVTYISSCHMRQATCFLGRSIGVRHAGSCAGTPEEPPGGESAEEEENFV
Left-right determination factor 2 (Homo sapiens), sequence (O00292 whole entry, looked up): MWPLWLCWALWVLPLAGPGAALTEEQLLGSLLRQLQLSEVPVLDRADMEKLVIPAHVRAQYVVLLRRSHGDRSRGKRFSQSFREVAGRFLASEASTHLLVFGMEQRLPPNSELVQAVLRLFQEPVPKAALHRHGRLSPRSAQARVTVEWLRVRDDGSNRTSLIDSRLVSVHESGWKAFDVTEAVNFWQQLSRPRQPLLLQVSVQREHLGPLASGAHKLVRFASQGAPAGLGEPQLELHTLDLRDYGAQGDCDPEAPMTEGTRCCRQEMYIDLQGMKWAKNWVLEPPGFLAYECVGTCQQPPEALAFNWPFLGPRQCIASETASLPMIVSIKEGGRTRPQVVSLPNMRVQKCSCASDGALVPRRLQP
Torsin-1A-interacting protein 1 (Homo sapiens), sequence (Q5JTV8 whole entry, looked up): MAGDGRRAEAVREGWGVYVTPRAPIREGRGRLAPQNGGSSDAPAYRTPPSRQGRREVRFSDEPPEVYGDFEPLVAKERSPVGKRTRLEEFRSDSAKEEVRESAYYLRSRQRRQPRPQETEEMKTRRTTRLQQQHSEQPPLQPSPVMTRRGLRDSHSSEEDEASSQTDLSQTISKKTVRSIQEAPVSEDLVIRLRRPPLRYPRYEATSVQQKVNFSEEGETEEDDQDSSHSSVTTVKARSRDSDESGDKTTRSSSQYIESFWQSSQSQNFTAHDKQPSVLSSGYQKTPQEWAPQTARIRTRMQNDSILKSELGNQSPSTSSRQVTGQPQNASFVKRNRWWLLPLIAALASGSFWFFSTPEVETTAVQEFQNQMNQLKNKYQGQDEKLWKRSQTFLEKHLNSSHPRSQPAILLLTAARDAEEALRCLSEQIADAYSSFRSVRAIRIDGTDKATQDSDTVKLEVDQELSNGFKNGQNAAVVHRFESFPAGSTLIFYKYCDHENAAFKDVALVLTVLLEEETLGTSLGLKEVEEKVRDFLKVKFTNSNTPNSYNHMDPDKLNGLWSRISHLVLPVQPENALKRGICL

As for `COC(=O)[C@H](C)NC(=O)CCC1CC(OC(=O)NCc2cccc3ccccc23)CC2(CCCC(COC(=O)NCCc3ccc(Cl)cc3)O2)O1` (stereo not given in full), the composite z-score in experiment [1] was -0.0744; in experiment [2], -0.299; in experiment [3] it was -0.444; in experiment [5], 0.794; in experiment [6], 0.69; in experiment [7] it was 0.381. Moreover, the composite z-score in experiment [8] is 0.494; in experiment [9], 0.302; in experiment [10], -0.131; in experiment [11], 0.953; in [13], 0.451; in experiment [14], 0.866. Also, the composite z-score in experiment [15] was -0.0789; in experiment [16], -0.0075; in [17], -0.138; in experiment [18], -0.213; in experiment [19], 0.33; in [20], 0.171. Also, the z-score in experiment [4] was -0.875 (inactive); in experiment [12] it was -1.05.

On to `CC(=O)O[C@H]1C2=C(C(=O)[C@@H]3O[C@@H]31)[C@H]1C(C)O[C@@H]2[C@@]23C(=O)[C@@H]4O[C@@H]4[C@@H](O)C2=CO[C@H](C)[C@@H]13` (stereo not given in full), for which the composite z-score is 0.452 in experiment [1]; -0.475 in experiment [2]; -0.62 in experiment [3]; 0.374 in [5]; -0.0186 in experiment [6]; 0.197 in experiment [7]. Also, the composite z-score in [8] is -0.0861; in [9], 0.326; in experiment [10] it was 0.702; in [11], -0.667; in experiment [13], 0.552; in [14] it was -1.17. In addition, the composite z-score in experiment [15] is -0.891; in experiment [16], -0.101; in experiment [17], -0.13; in experiment [18], -0.18; in [19] it was -0.25; in [20] it was -0.858. Also, the values for the z-score in experiment [4] and in experiment [12] were 0.15 (inactive) and -2.66, respectively.

For the molecule `CC(C)(C)OC(=O)CC[C@]1(C(N)=O)COC(c2ccc(OCCCO)cc2)=N1`, the composite z-score in experiment [1] was 0.755; in experiment [2], 1.59; in [3], 1.38; in experiment [5], 1.34; in experiment [6], 0.977; in [7], -0.395. The composite z-score was 0.278 in experiment [8]; -0.385 in experiment [9]; 0.976 in experiment [10]; 0.0119 in [11]; -0.471 in experiment [13]; 2.68 in experiment [14]. For the same molecule, the composite z-score turned out to be 1.42 in [15]; 0.131 in experiment [16]; 0.591 in [17]; 1.7 in experiment [18]; 2.08 in experiment [19]; 1.64 in experiment [20]. Further, the z-score was -0.337 (inactive) in [4] and -0.518 in [12].

In the case of `CCCC=C(CCC)[C@@H](NC(=O)c1ccc(-c2ccccc2)cc1)c1ccc(C(=O)OC)cc1`, the composite z-score was 0.407 in experiment [1]; 0.245 in [2]; 1 in experiment [3]; -0.316 in experiment [5]; 0.472 in experiment [6]; -0.237 in experiment [7]. In addition, the composite z-score in experiment [8] was 0.0286; in [9] it was -0.673; in experiment [10] it was 0.244; in experiment [11] it was 1.38; in [13], -0.394; in experiment [14] it was 1.84. In addition, the composite z-score stood at 1.31 in experiment [15]; 0.194 in experiment [16]; 0.0195 in experiment [17]; 1.25 in experiment [18]; 0.421 in experiment [19]; 0.93 in experiment [20]. Besides, the results for the z-score in experiment [4] and in experiment [12] were -0.492 (inactive) and -0.552, respectively.

Regarding `C=CCOC(=O)[C@H]1[C@@H]2C(=O)O[C@@H](c3ccccc3)[C@@H](c3ccccc3)N2[C@@H](c2ccc(OCCOC(=O)[C@H]3C[C@H]4C(=O)N5CCC[C@H]5C(=O)N4[C@H]3c3cccc(OCCO)c3)cc2)[C@]12C(=O)Nc1ccc(I)cc12`, the composite z-score in [1] came to 2.03; in experiment [2] it was 2.12; in experiment [3], 1.36; in [5] it was 1.4; in experiment [6], 1.37; in experiment [7] it was 1.02. For the same molecule, the composite z-score in experiment [8] is 1.41; in [9] it was 1.22; in experiment [10], 1.47; in experiment [11], 1.43; in experiment [13] it was 1.29; in experiment [14] it was 2. Also, the composite z-score in experiment [15] came out at 0.977; in experiment [16], 0.995; in experiment [17] it was 1.97; in experiment [18], 2.7; in experiment [19], 3.33; in experiment [20], 1.69. The z-score in experiment [4] is 1.1 (inactive); in experiment [12] it was -0.38.

In the case of `CCOC(=O)NN=C1C[C@@H](O)[C@@H](O)[C@@H]2[C@@H]3C(=O)N(C[C@@H]4CCCO4)C(=O)[C@@H]3CC[C@@H]12`, the composite z-score in experiment [1] is 0.419; in experiment [2], -0.147; in [3] it was -0.133; in experiment [5] it was 0.137; in experiment [6] it was 0.197; in [7] it was 0.364. Further, the composite z-score in experiment [8] is 0.342; in experiment [9], -0.0134; in experiment [10] it was -0.0039; in [11], 0.396; in experiment [13] it was 0.238; in experiment [14], -0.375. Moreover, the composite z-score in [15] was -0.32; in [16] it was -0.0721; in [17], -0.273; in experiment [18] it was -0.0428; in experiment [19] it was 0.584; in experiment [20], -0.189. Further, the z-score was 0.104 (inactive) in [4] and 0.353 in experiment [12].
